# Laboratory results reported in the supplement of paper PMC5641865, “A screen for kinase inhibitors identifies antimicrobial imidazopyridine aminofurazans as specific inhibitors of the Listeria monocytogenes PASTA kinase PrkA” (The Journal of Biological Chemistry, 2017).
# ± gives the standard deviation of the averaged measurements.
# Test system: Listeria monocytogenes 10403S
# Assay: growth inhibition relative to ceftriaxone-alone control; higher = stronger potentiation of ceftriaxone growth inhibition
# Conditions: 10 µM; ceftriaxone 1 ug/ml; 12 h
# 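Note: End-point A600 read in BHI broth at 37 °C with 2% DMSO, inhibition computed as (1 − OD with compound plus ceftriaxone ÷ OD with ceftriaxone only) × 100.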
row,SMILES,growth inhibition [%]
1,COc1ccc(C2=C(N3CCc4ccccc43)C(=O)NC2=O)cc1,-2.53 ± 0.37
2,COC(=O)c1ccc2c(C(=Nc3ccc(N(C)C(=O)CN4CCN(C)CC4)cc3)c3ccccc3)c(O)[nH]c2c1 [BIBF1120 (Vargatef)],21.6 ± 14
3,Nc1nccc(Oc2ccc(NC(=O)c3c[nH]cc(-c4ccc(F)cc4)c3=O)cc2F)c1Cl,1.11 ± 36
4,CC(=O)Nc1cccc(C#Cc2cncnc2Nc2ccc(OCc3cccc(F)c3)c(Cl)c2)c1,-15 ± 2.5
5,Cn1cc(-c2ccc3nnc(C(F)(F)c4ccc5ncccc5c4)n3n2)cn1,17.1 ± 33
6,NC(=O)c1ccc2c(-c3ccnc(NCCCO)n3)c(-c3ccc(F)cc3)nn2c1,-7.27 ± 16
7,Fc1ccc(-c2ncn(C3CCNCC3)c2-c2ccnc(Oc3ccccc3)n2)cc1,-4.1 ± 5.5
8,ON=C1CCc2cc(-c3nc(C4CCNCC4)[nH]c3-c3ccncc3)ccc21,7.4 ± 4.8
9,CNC(=O)c1cncc(/C=C/c2ccccc2C)c1,25.3 ± 14
10,CCn1c(-c2nonc2N)nc2c(C#CC(C)(C)O)ncc(OC[C@H]3CCCNC3)c21,98.398 ± 0.078
11,CN(C)CCOc1ccc(-c2cc(-c3ccc4c(c3)CCC4=NO)c(-c3ccncc3)o2)cc1,36.5 ± 39
12,CN1CCN(C2CCN(C(=O)Nc3cc(Oc4ccc(NC(=O)C5(C(=O)Nc6ccc(F)cc6)CC5)c(F)c4)ccn3)CC2)CC1 [Golvatinib (E7050)],48.7 ± 37
13,CS(=O)(=O)CCNCc1ccc(-c2ccc3ncnc(Nc4ccc(OCc5ccccc5)c(Br)c4)c3c2)o1,-2.35 ± 3.3
14,CCN1CCC(C(=O)Nc2n[nH]c3nnc(-c4cccc(F)c4F)cc23)CC1,0.339 ± 3.9
15,NS(=O)(=O)c1ccc(-c2cc3ccncc3cc2OCc2ccccc2)cc1,-3.99 ± 6.9
16,Cc1ccc(C(=O)NC2CCC2)cc1-c1ccc(C(=O)NCC2CC2)cc1,-1.49 ± 1.4
17,OCc1ccc(-c2nc(-c3ccc4c(c3)OCO4)c(-c3ccccn3)[nH]2)cc1,7.68 ± 2.9
18,COc1cc(C=NNc2ncnc3c2cnn3Cc2ccccc2)ccc1O,-10.8 ± 3.7

row,SMILES,growth inhibition [%]
1,CCc1cccc(CC)c1/C=C/c1cncc(C(=O)NC)c1,14.6 ± 2.7
2,COC(=O)c1sc(-n2cnc3cc(OC)c(OC)cc32)cc1OCc1ccccc1C(F)(F)F,0.599 ± 0.69
3,COc1cccc(/C=N/Nc2ncnc3c2cnn3-c2cccc(OC)c2)c1,-3.29 ± 11
4,Cc1ccc(NC(=O)c2ccoc2)cc1-c1ccc(C(=O)NCC2CC2)cc1,16.8 ± 3.1
5,Cn1cnc2c(F)c(Nc3ccc(Br)cc3Cl)c(C(=O)NOCCO)cc21 [AZD6244 (Selumetinib)],0.682 ± 22
6,C[C@H](NC(=O)/C(C#N)=C/c1cccc(Br)n1)c1ccccc1,99 ± 0.21
7,COc1cc(N2CCN(C(C)C)CC2)ccc1Nc1nc(Nc2cccc(F)c2C(=O)O)c2cc[nH]c2n1,-0.452 ± 1.2
8,Oc1c2ccccc2c2c3c(cccc13)N=N2,10.4 ± 10
9,CCCN1CCC(Oc2cc(Nc3nc(Nc4cccc(F)c4C(N)=O)c4cc[nH]c4n3)c(OC)cc2Cl)CC1,-13.1 ± 20
10,NC(=O)Nc1sc(-c2ccc(F)cc2)cc1C(N)=O,40.9 ± 15
11,Cc1cc(Nc2cc(CN3CCOCC3)c3nc(C)c(Cc4ccc(Cl)cc4F)n3n2)n[nH]1,12 ± 6.8
12,Nc1nonc1-c1nc2cnccc2n1C1CC1,-9.63 ± 4.1
13,CCS(=O)(=O)c1ccc(OC)c(Nc2ncc(-c3cccc(F)c3)o2)c1,2.54 ± 2.8
14,Cc1nc(NC(=O)N2CCC[C@H]2C(N)=O)sc1-c1ccnc(C(C)(C)C(F)(F)F)c1,24.9 ± 21
15,N#CC1(c2ccc(NC(=O)c3cccnc3NCc3ccncc3)cc2)CCCC1 [Apatinib (YN968D1)],12.7 ± 6.2
16,NS(=O)(=O)c1cccc(N/C=C2\C(=O)Nc3ccccc32)c1,-6.18 ± 1
17,CC[C@@H]1C(=O)N(C)c2cnc(Nc3ccc(C(=O)NC4CCN(C)CC4)cc3OC)nc2N1C1CCCC1,41.8 ± 45
18,CCCN1CCC=C(c2ccc(Nc3nc(Nc4ccccc4C(N)=O)c4cc[nH]c4n3)c(C)c2)C1,-7.58 ± 1.9
